Reference: ChEMBL document CHEMBL4513216, “Probing the Open Global Health Chemical Diversity Library for Multistage-Active Starting Points for Next-Generation Antimalarials” (ACS Infect Dis, 2020)
The campaign covered roughly 69,000 compounds. About 8,600 (12%) showed an effect of 50% or more. The entries come from a sample that favours strong results as a whole.

System: Plasmodium berghei
Test: Screen against P. berghei liver stage (PbLuc), transformed with Luciferase, at 10uM
Type: functional, HepG2
Details: tested at 10 uM

First: Cc1nnc(C[C@@H]2COC[C@H]3CN(C(=O)C4=CCCC4)C[C@@H]23)o1
Second: Cc1noc(C[C@@H]2COC[C@H]3CN(C(=O)C4=CCCC4)C[C@@H]23)n1
The INHIBITION of the first is higher: 36.4% for the first, 34.9% for the second.

Going from `COc1cc(N2C[C@@H]3COC[C@@H](Cc4nc(C)no4)[C@@H]3C2)ncn1` to `COc1cc(N2C[C@@H]3COC[C@@H](Cc4nnc(C)o4)[C@@H]3C2)ncn1`, the INHIBITION falls from 65.7% to 50.3%.

Going from `Cc1nnc(C[C@@H]2COC[C@H]3CN(C(=O)c4ccco4)C[C@@H]23)o1` to `Cc1noc(C[C@@H]2COC[C@H]3CN(S(C)(=O)=O)C[C@@H]23)n1`, the INHIBITION rises from 2.4% to 26.5%.

Going from `Cc1noc(C[C@@H]2COC[C@H]3CN(S(=O)(=O)C4CC4)C[C@@H]23)n1` to `CCS(=O)(=O)N1C[C@@H]2COC[C@@H](Cc3nc(C)no3)[C@@H]2C1`, the INHIBITION falls from 24.9% to 12.1%.

Going from `CCCS(=O)(=O)N1C[C@@H]2COC[C@@H](Cc3nc(C)no3)[C@@H]2C1` to `CCc1nc(C2CCCN(C(=O)c3cnn(CC)c3)C2)no1` (stereo not given), the INHIBITION falls from 61.9% to -8.69%.

Compared with `CS(=O)(=O)N1CCCC(C(=O)Nc2cnn(Cc3ccc(F)cc3)c2)C1` (stereo not given), `Cc1ccc(C(=O)Nc2ccccc2N2CCCC2)n1C` is lower in INHIBITION: 30.8% for the first, 21.2% for the second.

Compared with `CCc1ccc(CN2Cc3nccn3CC(Cn3cncn3)C2)o1` (stereo not given), `O=C(O)[C@]12CCCN(Cc3ccoc3)C[C@H]1CN(c1ncccn1)C2` is higher in INHIBITION: -14.3% for the first, 7.24% for the second.

First: CCOc1ncccc1NC(=O)N1CCCN(C(=O)OC)CC1
Second: COC(=O)c1cccc(C(=O)N2CCCCC2CCn2ccnc2C)c1 (stereo not given)
The INHIBITION of the first is lower: -5.1% for the first, 17.3% for the second.

Going from `COc1c(CNCCNC(=O)c2ccc(C)c(F)c2)c(C)nn1C` to `COc1cccc(CN(C)C(=O)NCc2c(C)cc(C)[nH]c2=O)c1`, the INHIBITION rises from 11.2% to 22.3%.

Compared with `COCCn1ccc(NCc2cc3cc(F)ccc3o2)n1`, `Fc1ccc(F)c(CN2CCC(c3n[nH]c4ncccc34)CC2)c1` is lower in INHIBITION: 5.58% for the first, -10.5% for the second.

First: COCC(=O)N1CCCC1c1cc(Nc2nnc(C)s2)nc(C)n1 (stereo not given)
Second: CNc1cc(C(=O)N2CCCCC2CCn2ccnc2C)ccn1 (stereo not given)
The INHIBITION of the first is lower: 18.2% for the first, 64.5% for the second.

Compared with `CN(C)[C@@H]1CN(C(=O)c2ccc3ccccc3n2)C[C@H]1O`, `Cc1ncsc1CCC(=O)N(C)Cc1nc2ccccc2n1C` is lower in INHIBITION: 14.7% for the first, 14.6% for the second.

Going from `c1cnc(N2CCC(c3n[nH]c4ncccc34)C2)nc1` (stereo not given) to `Fc1cccc(Cl)c1CN1CCC(c2n[nH]c3ncccc23)CC1`, the INHIBITION rises from 15.9% to 24.4%.

Going from `CC(C)Oc1cccc(CN2CCC(c3n[nH]c4ncccc34)CC2)c1` to `CC(C)Oc1ccc(CN2CCC(c3n[nH]c4ncccc34)CC2)cc1`, the INHIBITION rises from 66.5% to 70.1%.

First: Fc1ccc(CN2CCC(c3n[nH]c4ncccc34)CC2)cc1F
Second: CC(CCc1ccc(F)c(F)c1)NS(=O)(=O)Cc1ccon1 (stereo not given)
The INHIBITION of the first is lower: 3.45% for the first, 53.5% for the second.

Compared with `CCN(Cc1cnn(C)c1)C[C@H]1CC[C@@H](Cc2ccc(C#N)cc2)O1`, `Cc1ccc(CNC2CCc3[nH]c(=O)ccc3C2)cc1C` (stereo not given) is higher in INHIBITION: 6.33% for the first, 40.1% for the second.

Compared with `CC(C)N1CCC2(C=C(C(=O)NC3CC3)c3ccccc32)CC1`, `CC(C)N1CCC2(CC1)C(=O)N(CCN(C)C)c1ccccc12` is higher in INHIBITION: -24.5% for the first, 49.4% for the second.

Going from `CC(C)c1cc(N(C)Cc2cc(C3CC3)on2)n2nccc2n1` to `Cc1nn(CC(=O)N(C)Cc2nncn2C(C)C)c(=O)c2ccccc12`, the INHIBITION falls from 32.5% to -7.27%.

Going from `CCOC(=O)N1[C@@H](c2ccco2)[C@@H](C(=O)NC)C[C@]12CCCCNC2=O` to `CC(C)NC(=O)N1CCC2(CC(=O)N(c3ccccc3)C2)C1` (stereo not given), the INHIBITION falls from 42.7% to 28.4%.

First: Cc1nc(C(C)C)sc1C(=O)NCCn1ccnc1
Second: Cc1nc(C(C)(C)C)sc1C(=O)NCCn1ccnc1
The INHIBITION of the first is lower: 29.8% for the first, 30.9% for the second.

Compared with `CCCc1nc(C)c(C(=O)NCCn2ccnc2)s1`, `CCCc1nc(C)c(C(=O)NCCn2nc3ccccn3c2=O)s1` is higher in INHIBITION: 51% for the first, 52.8% for the second.

Compared with `CCc1nc(C)c(C(=O)NCCn2nc3ccccn3c2=O)s1`, `Cc1nc(C)c(C(=O)NCCn2nc3ccccn3c2=O)s1` is higher in INHIBITION: -11% for the first, 4.283% for the second.

First: CCN1CCC2(CCN(c3ncccn3)CC2)C1=O
Second: Cn1ccnc1C(=O)N1CCC2(CC1)CC(Oc1cccnc1)CO2 (stereo not given)
The INHIBITION of the first is lower: -12.2% for the first, 32.4% for the second.

Compared with `Cc1ccc(CN2C[C@@H]3CCCO[C@@H]3[C@H](NS(C)(=O)=O)C2)o1`, `Cc1cnn(CC2CCCN2C(=O)CN(C)C2CC2)c1` (stereo not given) is lower in INHIBITION: 46.6% for the first, 29.7% for the second.

First: O=C(c1cccnc1)N1CCCC(c2ccnc3nccn23)C1 (stereo not given)
Second: Cc1nccn1CCC1CCCCN1C(=O)c1ccc2nonc2c1 (stereo not given)
The INHIBITION of the first is higher: 9.3875% for the first, -17.5% for the second.

Compared with `O=C(NCc1cncc2c1CCN(Cc1cccs1)C2)C1CC1`, `CN1CCN(c2ccccc2NC(=O)NCC[S+](C)[O-])CC1` (stereo not given) is higher in INHIBITION: 9.67% for the first, 39.3% for the second.

First: CC(=O)N1CCC(c2cncc(N3CCOCC3)n2)CC1
Second: Cc1cnc(C)c(N2CC[C@H](N3CCOCC3)[C@H](CCCO)C2)n1
The INHIBITION of the first is higher: 41.5% for the first, -12.4% for the second.

Compared with `CN(Cc1ccsc1)C(=O)COC(=O)c1cc(Cl)c[nH]1`, `Cc1nccn1CCC1CCCCN1Cc1ccc(O)cc1Cl` (stereo not given) is lower in INHIBITION: 14.8% for the first, 1.37% for the second.

First: CCCN1CCC(NC(=O)c2ccnc(SCC)c2)CC1
Second: Cc1nccn1CCC1CCCCN1C(=O)c1ccc(N(C)C)cc1 (stereo not given)
The INHIBITION of the first is lower: 49.7% for the first, 66.9% for the second.

Going from `Cc1nccn1CCC1CCCCN1C(=O)c1ccc2[nH]nnc2c1` (stereo not given) to `CN1CCN(c2ccc(Br)cc2NC(=O)c2ccco2)CC1`, the INHIBITION rises from -5.29% to 46.3%.

First: CC(C)CC(CO)NS(=O)(=O)Cc1ccon1 (stereo not given)
Second: Cc1ccc(OCC(C)NS(=O)(=O)Cc2ccon2)cc1 (stereo not given)
The INHIBITION of the first is lower: 23.8% for the first, 48.5% for the second.

First: CN1CCN(c2ccccc2NC(=O)c2ccco2)CC1
Second: CN1CCN(c2ccccc2NC(=O)NCCc2ccccc2)CC1
The INHIBITION of the first is lower: 50.4% for the first, 64.3% for the second.

Work on `CN1CCN(c2ccccc2NC(=O)NCCc2ccc(O)cc2)CC1` yielded an INHIBITION of 35.1%.
